RORg inh – blocks mouse ROR gamma transcriptional activity; Drosophila S2 Gal4-RORgamma UAS-luciferase reporter, 20 h; Potency, µM (top dose mostly 53.6 µM), for the others: at the highest dose activity change, negative = inhibition, most hits filed as inhibitors; hit rate 5.4% among 310,000; AID 2551; further: nearly all actives have a fitted effect of over 60% in size
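Drosophila Schneider cells stably carrying a metallothionein-driven Gal4 DBD–ROR gamma fusion and a UAS-Photinus luciferase reporter were exposed to compound for 1 hr, then induced with copper sulfate (700 uM final) for 20 hr at ambient temperature before luminescence reading.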
PLK1 PBD block – inhibitors of human PLK1 polo-box domain binding; P53350; Plk1 PBD binding of FITC phosphopeptide, fluorescence polarization; Potency, µM, for inactives: max response, negative = inhibition, usual class: inhibitors; hit rate 2.8% among 360,000; AID 720504; further: series mostly up to about 57 µM; nearly all actives have a fitted effect of over 65% in size
Target sequence (P53350 whole entry, looked up, the tested form may be a part): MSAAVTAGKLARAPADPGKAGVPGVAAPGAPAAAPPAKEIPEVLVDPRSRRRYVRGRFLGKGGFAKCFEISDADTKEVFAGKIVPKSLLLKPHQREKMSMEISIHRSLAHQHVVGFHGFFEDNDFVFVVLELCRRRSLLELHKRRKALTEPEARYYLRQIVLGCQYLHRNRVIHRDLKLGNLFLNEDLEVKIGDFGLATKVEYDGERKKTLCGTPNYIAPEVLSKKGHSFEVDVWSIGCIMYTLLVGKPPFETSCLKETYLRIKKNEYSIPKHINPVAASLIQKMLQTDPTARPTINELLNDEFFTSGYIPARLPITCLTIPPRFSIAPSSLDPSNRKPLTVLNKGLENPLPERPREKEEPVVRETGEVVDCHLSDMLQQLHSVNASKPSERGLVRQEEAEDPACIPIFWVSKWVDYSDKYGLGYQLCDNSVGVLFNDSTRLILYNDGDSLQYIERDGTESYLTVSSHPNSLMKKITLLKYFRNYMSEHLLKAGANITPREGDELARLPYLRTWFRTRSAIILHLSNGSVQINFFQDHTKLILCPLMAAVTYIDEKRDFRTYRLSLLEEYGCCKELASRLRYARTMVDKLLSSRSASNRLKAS
Sfp PPTase inh – inhibitors of Bacillus subtilis Sfp phosphopantetheinyl transferase; Q9F4F7; Biochemical Sfp PPTase activity, qHTS; Potency, µM, inactives show largest response in the series, negative = inhibition, actives largely listed as inhibitors; hit rate 3.5% among 310,000; AID 1490;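 further: the enzyme is Sfp with the accession as filed and its product quenches rhodamine fluorescence; 0% = enzyme reaction without inhibitor and -100% = no enzyme wells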
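Buffer: 50 mM Hepes-Na pH 7.6, 10 mM MgCl2, 0.01% Nonidet P-40, 0.01% BSA. Enzyme 15 nM, pre-exposed to compound 15 min; substrates then added and fluorescence change tracked over 30 min.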
ALDH1A1 block – ALDH1A1 (human) enzyme inhibition. P00352. Purified ALDH1A1, NADH fluorescence, propionaldehyde substrate. Potency, µM (highest dose often 75.3 µM), for inactives: at the highest dose activity, negative = inhibition, hits mostly inhibitors. hit rate 7.3% among 220,000; active means well fitted inhibition curve with a large enough effect, not every such curve was filed as active; inconclusive means small, poorly fitted or top-dose-only effect, or another doubt; inactive means no such curve, though single readings can be large or run the other way;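 further: plate controls were no enzyme wells and a reference inhibitor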
Gal4-VP16 FLuc – counter-screen for ROR gamma inhibitors: Gal4-VP16 reporter; AID 2546; Potency, µM (top dose mostly 53.6 µM), for the others: top-dose activity, negative = inhibition, most hits filed as inhibitors; Drosophila S2 Gal4-VP16 UAS-luciferase, luminescence, 20 h; hit rate 3.5% among 310,000;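 further: Gal4-VP16 expression switched on by copper sulfate through the metallothionein promoter; nearly all actives have a fitted effect of over 50% in size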
The depositor's hits bear a star; u = inconclusive; x = no result shown; ! = not confirmed by another sample; [ ] = remark or other dose. Hits are enriched below; roughly 12% of the tested compounds scored in any of these assays. Unless noted, the call rests on the fitted dose curve; in most records, active means well fitted curve in the direction sought with a large enough effect; inconclusive means small, poorly fitted or top-dose-only effect, or another doubt; inactive means no such curve, though single readings can be large; an effect the other way counts as inactive or inconclusive. Unless noted, on the % scale 0 is the no-effect control and ±100 the full control effect; potency means the concentration at half of the fitted maximal effect.

SMILES | RORg inh | PLK1 PBD block | Sfp PPTase inh | ALDH1A1 block | Gal4-VP16 FLuc
O=C(CC[C@H]1O[C@@H](n2cnc3c(NC(=O)c4ccccc4)ncnc32)[C@H](O)[C@@H]1O)NCC1CCN(Cc2ccccc2)CC1 | x | -5% | x | x | x
Cc1onc(-c2ccccc2)c1C(=O)NNC(=O)c1ccccc1 | x | 3% | x | x | x
O=C(CSc1nnc(-c2ccc(O)cc2)o1)Nc1ccc2c(c1)OCCO2 | 27% | -11% | 6% | 0% | -8%
O=C(N/N=C/c1cc(Br)ccc1O)c1ccccc1Cl | 0.56µM* | -2% | 2% | -1% | 2.5µM*
CC(C)CN1CC2(CCN(C(=O)c3cnccn3)CC2)C1 | -4% | x | 9% | 0% | 4%
CCN(C(=S)Nc1ccc(Oc2ccccc2)cc1)c1ccccc1 | 13µM* | -12% | 33% | u | 18µM*
CCC1CCCCN1CCCNC(=O)Cn1c(=O)c2cccn2c2cccnc21 (stereo not drawn) | u | -15% | 3% | x | -2%
CCOC(=O)C1(CC2CCCCO2)CCN(Cc2nccn2-c2cccc(C)c2)CC1 (stereo not drawn) | 4.5µM* | -4% | 5% | 7% | 13µM*
Cc1ccc(N(C(=O)CNC(=O)c2ccco2)C(C(=O)NC2CCCC2)c2cccnc2)c(C)c1 (stereo not drawn) | 5% | -4% | 13% | x | -10%
CC(=O)N[C@@H](CS)C(=O)O | -3% | -21% | 35µM*! | 2% | -3%
CCCC(=O)N1CCN(c2nnc(-c3ccccc3)c3ccccc23)CC1 | 33%[1.91 µM] | -17% | 0% | x | -8%
Cc1ccc(C(C)C)cc1NC(=O)Nc1ccc([N+](=O)[O-])cc1 | 35µM* | 4% | 21% | x | 13µM*
NS(=O)(=O)c1cccc(NC(=O)c2cccc3c(Br)cccc23)c1 | 15%[1.91 µM] | 0% | 12% | x | -12%
NS(=O)(=O)c1ccc(NC(=S)N2CCN(c3cccc(Cl)c3)CC2)cc1 | u | 17µM* | 13µM* | -10% | u
O=C(NC1CC1(c1ccccc1)c1ccccc1)c1ccccc1 (stereo not drawn) | x | -2% | x | x | x
NC(=O)C1CCCN(C(=O)c2cccc(NC(=O)c3cccs3)c2)C1 (stereo not drawn) | x | 2% | x | x | x
COc1ccc(CN=C2NN=C(c3ccccc3)CS2)cc1 | 2µM* | u | 45µM* | 4.5µM* | -2%
CC(=O)OCC1=C(C(=O)O)N2C(=O)C(NC(=O)c3ccc(COc4cccc(Cl)c4Cl)o3)C2SC1 (stereo not drawn) | 15% | u | -21% | u | -3%
CCN(CC)S(=O)(=O)c1ccc(N2CCCC2)c(NC(=O)Cc2c(F)cccc2Cl)c1 | 24% | -1% | 21% | x | -2%
Cc1cc2nc(-c3ccco3)c(Cc3ccccc3C(F)(F)F)n2c(C)c1Br | x | -29% | x | x | x
COc1ccc(C2CC(=O)Oc3cc(C)c(Cl)c(C)c32)cc1 (stereo not drawn) | u | -8% | -2% | u | 32µM*
CCN(CC)C1CC(=O)N(c2cccc(C)c2)C1=O (stereo not drawn) | -142% | x | -18% | 3.5µM* | 7.1µM*
O=C(NCCN1C(=O)C2C3C=CC(C3)C2C1=O)Nc1cccnc1 (stereo not drawn) | 3% | -5% | 12% | -12% | -10%
CCCOCc1ccc(O)c2ncccc12 | 1.3µM* | -15% | 24% | x | 3.5µM*
COc1ccc(OC)c(NC(=O)CSc2ccccc2)c1 | -16% | -17% | 12% | -7% | 3%
SMILES | RORg inh | PLK1 PBD block | Sfp PPTase inh | ALDH1A1 block | Gal4-VP16 FLuc
O=C(O)c1ccc(Nc2cc(Cl)c3nonc3c2[N+](=O)[O-])cc1 | 13µM* | 4.7µM* | 35µM* | 4% | -26%
COC(=O)CCCCCN1C(=O)NC(CC2CC2)C(C(=O)OCc2ccccc2)=C1C (stereo not drawn) | 23% | x | 10% | u | u
Cc1ccc(NS(=O)(=O)c2ccc3c(c2)n(C)c(=O)n3C)cc1 | 19% | -2% | 9% | x | 4%
O=C1c2ccccc2C(c2nnnn2-c2ccc3c(c2)OCCO3)N1C1CC1 (stereo not drawn) | x | -8% | x | x | x
CN1CCN(CCCBr)CC1 | x | x | x | 13%[13.5 µM] | x
COc1ccc(C)cc1CN(C)c1ccc(S(=O)(=O)N2CCN(C)CC2)cn1 | x | 0% | x | x | x
CCSc1nc(=S)cc(C)[nH]1 | u | 27µM* | 22µM* | 28µM* | u
Cc1nn(C)c(Oc2cccc(Cl)c2)c1C#N | 14% | 8.4µM* | 3% | 5% | -6%
C=CCN1CCN(C(c2cc(OC)ccc2OC)c2nnnn2CC2CCCO2)CC1 (stereo not drawn) | 0% | 30µM* | 1% | 28µM* | -2%
CCN(CC)c1ccc(NC(=O)CN2CCN(c3nc(C)cc(C)n3)CC2)cc1 | -22% | -11% | 7% | 7.9µM* | -3%
Cc1ccc(C(=O)CCc2ccc(N)cc2)cc1 | 5% | 5% | 4% | x | 18%
CCN(CC)CCn1c(NCc2cc(OC)ccc2OC)nc2ccccc21 | u | 27µM* | 0% | 0% | 16%
CNC(=S)NCCc1cc2c(OC)ccc(OC)c2[nH]c1=O | u | 19µM* | -7% | u | -13%
CCCc1nc2cc(C)c(Br)c(C)n2c1Cc1ccsc1 | x | -6% | x | x | x
COC(=O)[C@@]1(Cc2ccccc2)[C@H]2c3cc(C(=O)N4CCCC4)n(Cc4ccc(O)c(OC)c4)c3C[C@H]2CN1C(=O)c1ccccc1 | 17% | x | 2% | u | -7%
CNC[C@H](O)[C@H](O)[C@H](O)[C@H](O)CO | 1%[16.9 µM] | x | -1% | -4%[20.9 µM] | 3%[17 µM]
O=C(NCc1ccncc1)c1ccc(N2CCCC2)c([N+](=O)[O-])c1 | 41% | -22% | u | u | -7%
O=C(CN1CCc2ccccc21)Nc1ccc2c(c1)OCO2 | 36% | u | -1% | 13µM* | 3%
CN[C@@H](CCCN=C(N)N)C(=O)N[C@@H](CCCCN)C(=O)N1CCC[C@H]1C(=O)N[C@@H](Cc1c[nH]c2ccccc12)C(=O)N[C@H](C(=O)N[C@H](CC(C)C)C(=O)O)C(C)(C)C | -3% | x | 1% | x | 20%
O=C(c1cn(-c2ccccc2)nc1-c1cccc(Br)c1)N1CCOCC1 | 12% | -2% | 9% | 25µM* | -2%
CN(C)CCNC(=O)c1cccc(-c2cnc3c(NC=O)cc(/C=C/c4ccccc4)cn23)c1 | x | -13% | x | x | x
CC(=O)N1CCN(C(=S)NC(=O)C23CC4CC(CC(C4)C2)C3)CC1 | 14µM* | -5% | 5% | -14% | -21%
Cn1c(=O)c2[nH]c(-c3ccccc3)c(O)c2n(C)c1=O | u | 27µM* | 14µM* | 11µM* | 4%
